In all, about 310,000 compounds went through this assay and about 14,000 (4.5%) showed an effect of 50% or more. Effects have a minus sign here. Shown is part of a subset that was picked to be rich in strong results.
Target: human ether-à-go-go-related gene (hERG) potassium channel (human, UniProt Q12809)
Assay: primary screen, population patch clamp on CHO cells stably expressing hERG; higher = less effect of the substance
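Further: peak tail current of the secondary pulse compared with the same well before compound.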

human ether-à-go-go-related gene (hERG) potassium channel, sequence (Q12809 whole entry, looked up): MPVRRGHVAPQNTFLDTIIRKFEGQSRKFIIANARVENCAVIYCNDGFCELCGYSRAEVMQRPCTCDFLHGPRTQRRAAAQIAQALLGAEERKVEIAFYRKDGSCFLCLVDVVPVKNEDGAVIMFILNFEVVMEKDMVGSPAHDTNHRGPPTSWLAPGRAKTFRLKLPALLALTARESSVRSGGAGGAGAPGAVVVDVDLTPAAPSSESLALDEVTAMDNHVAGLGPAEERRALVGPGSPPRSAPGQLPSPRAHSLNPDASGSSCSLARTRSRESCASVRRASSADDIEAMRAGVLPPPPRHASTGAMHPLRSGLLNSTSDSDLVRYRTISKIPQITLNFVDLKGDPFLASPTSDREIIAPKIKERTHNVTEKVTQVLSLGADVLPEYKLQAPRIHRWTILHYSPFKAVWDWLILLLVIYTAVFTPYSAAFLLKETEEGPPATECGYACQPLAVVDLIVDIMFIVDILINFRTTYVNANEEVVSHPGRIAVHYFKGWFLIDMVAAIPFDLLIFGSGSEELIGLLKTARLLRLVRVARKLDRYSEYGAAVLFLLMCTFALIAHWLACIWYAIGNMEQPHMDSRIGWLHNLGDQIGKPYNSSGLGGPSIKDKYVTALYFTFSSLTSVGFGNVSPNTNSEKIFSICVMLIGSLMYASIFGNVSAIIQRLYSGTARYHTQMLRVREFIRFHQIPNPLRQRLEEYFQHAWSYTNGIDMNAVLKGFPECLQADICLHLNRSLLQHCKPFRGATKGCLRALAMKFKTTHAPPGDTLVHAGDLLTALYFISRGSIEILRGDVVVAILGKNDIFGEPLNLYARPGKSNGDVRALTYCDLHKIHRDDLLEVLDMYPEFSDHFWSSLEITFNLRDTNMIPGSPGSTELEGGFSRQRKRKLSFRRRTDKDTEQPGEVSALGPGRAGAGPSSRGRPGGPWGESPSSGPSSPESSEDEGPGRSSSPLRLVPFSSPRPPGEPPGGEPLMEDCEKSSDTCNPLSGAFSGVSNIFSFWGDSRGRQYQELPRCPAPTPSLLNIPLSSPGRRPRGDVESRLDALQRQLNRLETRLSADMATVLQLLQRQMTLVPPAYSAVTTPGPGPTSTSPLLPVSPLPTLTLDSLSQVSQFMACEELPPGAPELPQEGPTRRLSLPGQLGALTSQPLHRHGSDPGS

SMILES | hERG current change (%, negative = inhibition) at 10uM
Cc1cccn2c(=O)c3cc(C(=O)NCc4cccnc4)c(=N)n(CC4CCCO4)c3nc12 (stereo not drawn) | -75.6%
CCC(=O)c1c[nH]c(C(=O)NCCc2ccccn2)c1 | 3.31%
O=C(CSc1nc2ccccc2c(=O)n1CC1CCCO1)NCc1ccc2c(c1)OCO2 (stereo not drawn) | -30.2%
O=C(CCn1c(SCC(=O)NCc2ccco2)nc2ccccc2c1=O)NCCc1ccccc1 | -34.5%
Cn1nnnc1SCC(=O)Nc1ccccc1C(=O)NC1CC1 | 7.04%
Cc1cccc(C(=O)NC2CCN(S(=O)(=O)c3ccccc3)CC2)c1 | 3.41%
Cc1cccc(C(=O)N2CCCN(C(=O)c3cccc(C)c3)CC2)c1 | -0.26%
O=C(O)c1ccc(NS(=O)(=O)c2cccc(C(=O)Nc3ccc([N+](=O)[O-])cc3)c2)cc1 | 18.8%
CCN(CC)S(=O)(=O)c1ccc(C(=O)NCc2cccs2)cc1 | -20.7%
CCc1ccc(N(CC(=O)Nc2ccc(NC(C)=O)cc2)S(=O)(=O)c2ccccc2)cc1 | 10.5%
COC(=O)c1ccccc1NC(=S)N1CCC(N2CCCCC2)CC1 | -12.2%
COCCn1c(=S)[nH]c2cc(C(=O)NCCCN3CCOCC3)ccc2c1=O | 8.93%
N#CC1=C(N)Oc2c(c(=O)oc3ccccc23)C1c1cccnc1 (stereo not drawn) | 5.62%
CS(=O)(=O)c1ccc2nc(NC(=O)CN3CCN(Cc4ccccc4)CC3)sc2c1 | -39.8%
COc1ccc(OC)c(NC(=O)[C@@H]2CCCN2C(=O)c2cccs2)c1 | -2.19%
Cc1ccc(F)cc1NC(=O)C12CC3CC(C1)CC(n1cnc([N+](=O)[O-])n1)(C3)C2 | -52.8%
COCCn1c(CN2CCN(C(=O)c3ccco3)CC2)nc2c1c(=O)n(C)c(=O)n2C | -9.04%
c1ccc(-c2nnsc2Sc2ccccn2)cc1 | 3.35%
CCc1ccc(C(=O)COC(=O)CNC(=O)COc2ccccc2)cc1 | -57.4%
Cc1cc(C)nc(N/N=C/c2cn[nH]c2-c2ccccc2)n1 | -6.34%
CCCn1c(N2CCN(C(=O)/C=C/C(=O)O)CC2)nc2ccccc21 | 9.76%
O=C(COc1ccc(Cl)cc1)Nc1ccc(CN2CCOCC2)cc1 | -39.6%
CCSc1nc2c(c(=O)[nH]1)C(C(C)C)C(C#N)=C(N)O2 (stereo not drawn) | 5.71%

SMILES | hERG current change (%, negative = inhibition) at 10uM
COc1cc(C(=O)Nc2ccc(S(=O)(=O)N3CCc4ccccc43)cc2)cc(OC)c1OC | -4.14%
Nc1nc(COC(=O)c2ccc3c(c2)OCCO3)nc(Nc2ccccc2)n1 | 10.2%
Cc1ccc(-c2nn(Cc3ccccc3)cc2C=O)cc1C | -13.9%
O=C(CCN1C(=O)c2ccccc2C1=O)C1=NN[C@@H]2C(=O)N(c3ccc(F)cc3)C(=O)[C@H]12 | -5.4%
O=C(NCCCN1CCC(Cc2ccccc2)CC1)C1CC(=O)N(C2CCCC2)C1 (stereo not drawn) | -34.8%
COc1c(S(=O)(=O)NCCN2CCOCC2)ccc(Cl)c1Cl | -16.3%
CCOc1ccc(NC(=O)CN2CCN(CC(=O)Nc3ccc(F)cc3)CC2)cc1 | -77.2%
CCN(CC)CCNC(=O)c1cc(S(=O)(=O)N2CCc3ccccc32)cn1C | -66.1%
CCN(CC(=O)Nc1ccc2c(c1)OCO2)CC(=O)Nc1ccccc1C(F)(F)F | -14.4%
CCOC(=O)N1CCN(C(=O)/C(=C/c2ccc(Cl)cc2)NC(=O)c2ccccc2)CC1 | -74.7%
CCc1cccc(NC2c3ccccc3C(=O)N2c2cccnc2)c1 (stereo not drawn) | -10.2%
CCn1cc(C(=O)NCCCN2CC(C)CC(C)C2)c(=O)c2cc(S(=O)(=O)N(C)C)ccc21 (stereo not drawn) | -55.5%
C[C@H]1CN(C2CCCCC2)C(=O)[C@@H]1CC(=O)NCc1ccccc1 | -6.72%
Cc1ccc(N2C(=O)N(CC(=O)Nc3cccc(Cl)c3)C(=O)C2C)cc1 (stereo not drawn) | -14.9%
COc1cccc(NC(=O)c2ccc(CN3CCN(c4ccccc4)CC3)cc2)c1 | -48.8%
CCC(=O)Nc1cc2c3c(c1)CCC(=O)N3CCC2 | 1.44%
CC1CCN(c2ccc3nnc(CCC(=O)N4CCN(c5ccccc5F)CC4)n3n2)CC1 | -62.6%
CCN1CCn2c3c(c4cc(C)ccc42)CCCC31 (stereo not drawn) | -54.2%
Cc1ccc(C(CC(=O)N2CCCC2)c2ccccc2)c(O)c1 (stereo not drawn) | 4.04%
CC(C)c1ccc(S(=O)(=O)N2CCN(CC(=O)Nc3ccc(Cl)cc3F)CC2)cc1 | -15.9%
Cn1c(=O)c2c([nH]c(=S)n2CCCc2ccccc2)n(C)c1=O | 15.5%
O=C(CCS(=O)(=O)Cc1ccccc1)N1CCN(Cc2ccccc2)CC1 | -22.1%
